{"source": "ChEMBL document CHEMBL4513216", "about": "“Probing the Open Global Health Chemical Diversity Library for Multistage-Active Starting Points for Next-Generation Antimalarials” (ACS Infect Dis, 2020)", "note": "The whole screen tested about 68,000 compounds, of which about 2,700 (4%) showed an effect of 50% or more. The sample as a whole holds a higher share of strong results than the screen did.", "data": [{"tested_on": "Plasmodium berghei", "assay": "Screen against P. berghei liver stage (PbLuc), transformed with Luciferase, at 2uM", "type": "functional, HepG2", "details": "tested at 2 uM", "units": {"INHIBITION": "%"}, "values": [{"smiles": "COc1cccc(-c2ncc(CN3C[C@H]4CC[C@@H](C3)N(C)C4=O)s2)c1", "INHIBITION": 38.87}, {"smiles": "Cc1nn(Cc2ccc(C(=O)NCCCN3CCCC3=O)o2)c(C)c1Cl", "INHIBITION": 26.37}, {"smiles": "COc1ccccc1[C@@H]1CN(CC(=O)N2CCCCC2)C[C@H]1C(=O)O", "INHIBITION": -36.91}, {"smiles": "Cn1cccc1C(=O)NS(=O)(=O)c1cnn(-c2ccccc2F)c1", "INHIBITION": 25.21}, {"smiles": "NCC1CCC(C(NC(=O)c2ccccn2)c2ccccn2)CC1", "note": "(stereo not drawn)", "INHIBITION": 8.1}, {"smiles": "NC1(C(=O)N2CCC(c3cc(-c4ccccc4Cl)n[nH]3)CC2)CCC1", "INHIBITION": 54.07}, {"smiles": "CCN1C(=O)C(c2ccccc2)CC12CCN(Cc1cccnc1)CC2", "note": "(stereo not drawn)", "INHIBITION": 52.36}, {"smiles": "O=C1CC(c2ccncc2)C2(CCN(Cc3cccnc3)CC2)N1", "note": "(stereo not drawn)", "INHIBITION": -4.26}, {"smiles": "O=C(c1ccc2c(c1)COC2)N1CCCC(n2cncn2)C1", "note": "(stereo not drawn)", "INHIBITION": -45.72}, {"smiles": "COc1ccc(CN2CCC(c3cc(O)nc(C)n3)C2)c(F)c1", "note": "(stereo not drawn)", "INHIBITION": -30.34}, {"smiles": "COCCOc1ccc(NC(=O)C2CC(=O)N(C3CC3)C2)cn1", "note": "(stereo not drawn)", "INHIBITION": -45.07}, {"smiles": "Cc1cc(C)nc(C2(C)CCCN2CCO)n1", "note": "(stereo not drawn)", "INHIBITION": -8.85}, {"smiles": "Cc1cc(NCC2CCCO2)cc(=O)n1C", "note": "(stereo not drawn)", "INHIBITION": -0.15}, {"smiles": "Cc1ccc(CN(C)C(=O)CN2CCCC(Cn3cncn3)C2)cc1", "note": "(stereo not drawn)", "INHIBITION": 10.4}, {"smiles": "CCc1ccc(O)c(C(=O)N2CCN(CC(=O)N(C)C)CC2)c1", "INHIBITION": 55.26}, {"smiles": "c1ccc(NCc2ccc(Cn3ccnc3)cc2)nc1", "INHIBITION": 17.64}, {"smiles": "CN(C)C(=O)CN1CCCCC1c1nc(N)ncc1-c1cccc(F)c1", "note": "(stereo not drawn)", "INHIBITION": 65.76}, {"smiles": "CC(C)CCN1CC2(CCN(C3CCCOC3)CC2)OC1=O", "note": "(stereo not drawn)", "INHIBITION": 57.47}, {"smiles": "CN1C(=O)C2(CCN(CC3CCC3)C2)c2ccccc21", "note": "(stereo not drawn)", "INHIBITION": 19.05}, {"smiles": "O=C(NCc1cccnc1)c1nc2c(s1)CCCN2C(=O)C1CC1", "INHIBITION": 26.76}, {"smiles": "CCC(CO)N(Cc1ccco1)Cc1c(C)nn(C)c1Cl", "note": "(stereo not drawn)", "INHIBITION": -10.67}, {"smiles": "CC(C)COC[C@H]1CC[C@H]2[C@H](CCN2C(=O)c2ccncc2F)O1", "INHIBITION": 55.49}, {"smiles": "O=C([C@H]1C[C@@H]2[C@@H](C1)OCCN2CC1CC1)N1CCCC1", "INHIBITION": -1.29}, {"smiles": "Cc1cccc(COC[C@H]2CC[C@H]3[C@H](CCN3C(=O)CC3CC3)O2)n1", "INHIBITION": 9.79}, {"smiles": "CN(CC(=O)Nc1ccc(Br)cn1)C(=O)C(C)(C)C", "INHIBITION": 8.42}, {"smiles": "CC(C)n1cnnc1CNC(=O)CCCOc1ccccc1F", "INHIBITION": 18.74}, {"smiles": "COc1cc2c(cc1-c1nc3c(cnn3C(C)C)[nH]1)OCO2", "INHIBITION": 60.13}, {"smiles": "CSc1ccc(C(C)NC(=O)c2cc(C)on2)cc1", "note": "(stereo not drawn)", "INHIBITION": -121.09}, {"smiles": "CC(C)(C)CC(=O)Nc1ncn(CC(=O)NCc2ccccc2)n1", "INHIBITION": -34.98}, {"smiles": "Cc1cncc(C2CCCN(Cc3ccncc3)C2)n1", "note": "(stereo not drawn)", "INHIBITION": -33.09}, {"smiles": "CCc1ccc(S(=O)(=O)N2CC[C@@](O)(CCOC)[C@H](C)C2)cc1", "INHIBITION": 26.74}, {"smiles": "O=C(NCc1cccnc1N1CCCCC1)c1ccc2[nH]nnc2c1", "INHIBITION": 54.47}, {"smiles": "CC(C#N)(NC(=O)COc1ccccc1Br)C1CC1", "note": "(stereo not drawn)", "INHIBITION": 8.78}, {"smiles": "Cc1noc(C)c1CNC(=O)C(C)Oc1ccccc1F", "note": "(stereo not drawn)", "INHIBITION": -23.17}, {"smiles": "CN1CCCC(c2cccc(-c3cccc(C(F)(F)F)c3)n2)C1", "note": "(stereo not drawn)", "INHIBITION": 38.64}, {"smiles": "COc1ccc(C)cc1NC(=O)Cn1nc(C)c(C#N)c1N", "INHIBITION": 5.32}, {"smiles": "Cc1ccc(N2C[C@H]3CCC[C@@H](CN4CCOCC4)[C@H]3C2)nn1", "INHIBITION": -7.49}, {"smiles": "NC(=O)c1ccc(OCCCN2C[C@H](C3CC3)[C@@H](N)C2)cc1", "INHIBITION": 9.56}, {"smiles": "Cc1ccc(C(=O)N2Cc3c(CN4CCCCC4)nn(C)c3C2)cc1C", "INHIBITION": -15.95}, {"smiles": "CCCSc1ccccc1NC(=O)N1CCN(C(=O)c2ccc[nH]2)CC1", "INHIBITION": 65.76}, {"smiles": "Cc1ccc(CN(C(=O)NCC2CCCO2)C2CC2)o1", "note": "(stereo not drawn)", "INHIBITION": 57.85}, {"smiles": "CC(C)OCCSCc1nnc(-c2cccc(F)c2)o1", "INHIBITION": 55.39}, {"smiles": "CC(C)OCCn1nnnc1Cc1ccc(Br)cc1", "INHIBITION": -21.99}, {"smiles": "CNC(=O)[C@@H]1COC[C@H]2CN(C(=O)c3cccc(OC)c3)C[C@H]21", "INHIBITION": 11.6}, {"smiles": "CN1C[C@@H](N)C[C@H]1c1nc(-c2ccc3c(c2)OCO3)no1", "INHIBITION": 28.2}, {"smiles": "C=C(C)COc1cccc(C(=O)N(C)C(C)c2c(C)n[nH]c2C)c1", "note": "(stereo not drawn)", "INHIBITION": -10.92}, {"smiles": "CCc1ncc2c(n1)CN(CC(=O)Nc1nncs1)CC2", "INHIBITION": 21.12}, {"smiles": "CCC1=N[C@@]2(CC[C@@H]3CN(Cc4ccc(Cl)cc4)C[C@@H]32)C(=O)N1C", "INHIBITION": 17.51}, {"smiles": "COc1ccc(Cl)cc1CN(CC(N)=O)C(C)C", "INHIBITION": 50.46}, {"smiles": "Cc1c(NC(=O)c2cnc[nH]2)cccc1C(=O)NC(C)(C)C", "INHIBITION": 5.41}, {"smiles": "COc1ccc(NC(=O)CN2CCCCC2C2OCCO2)cc1", "note": "(stereo not drawn)", "INHIBITION": -13.68}, {"smiles": "CCCN1C[C@H](NC(=O)c2ccccc2F)[C@@H](c2ccc(OC)cc2)C1", "INHIBITION": 16.55}, {"smiles": "CN(Cc1ccsc1)C(=O)CN1CCOC(Cn2cncn2)C1", "note": "(stereo not drawn)", "INHIBITION": 46.09}, {"smiles": "CC(=O)c1c(F)cccc1NCC(O)c1ccc(F)c(F)c1", "note": "(stereo not drawn)", "INHIBITION": 4.26}, {"smiles": "CCC(NC(=O)c1ccc2[nH]ccc2c1)C(=O)N1CCOCC1", "note": "(stereo not drawn)", "INHIBITION": 5.98}, {"smiles": "c1ccc2c(c1)C(NC1CCCC1)CC21CCNCC1", "note": "(stereo not drawn)", "INHIBITION": 53.81}, {"smiles": "CN(Cc1noc(C2CC2)n1)C1CCN(CCc2cccs2)C1", "note": "(stereo not drawn)", "INHIBITION": 30.88}, {"smiles": "CC(C)c1ccc(OCCC(=O)N2CCCN(C(N)=O)CC2)cc1", "INHIBITION": 19.71}, {"smiles": "O=C(CCc1nccs1)N1CCN(c2ccccc2F)CC1", "INHIBITION": 44.12}, {"smiles": "COc1ccnc(NC2CCN(CC(=O)Nc3ccccc3)CC2)n1", "INHIBITION": -37.65}, {"smiles": "Cc1nc(CC(=O)N2CCN(CCOc3ccccc3)CC2)cs1", "INHIBITION": 65.5}, {"smiles": "CN(Cc1nccn1CC(F)(F)F)C(=O)c1ccc(F)cc1F", "INHIBITION": 73.96}, {"smiles": "CC(C)(C)CC(=O)NCCn1nc(C2CCNC2)c2cccnc21", "note": "(stereo not drawn)", "INHIBITION": 21.13}, {"smiles": "CCc1ccc(CNC(=O)CCNc2ncccn2)s1", "INHIBITION": -18.99}, {"smiles": "CC(C)[C@@H](CO)Nc1cc(-c2cn[nH]c2)ncn1", "INHIBITION": 21.81}, {"smiles": "O=S(=O)(Cc1ccccc1CN1CC[C@H](CO)[C@H](O)C1)c1ccccc1", "INHIBITION": 48.21}, {"smiles": "Cc1nn(C)c(N(C)C)c1CNCc1cccnc1N1CCOCC1", "INHIBITION": 28.81}, {"smiles": "COc1nc2c(cc1C(=O)N1CC[C@H](CO)[C@@H](O)C1)CCC2", "INHIBITION": 49.02}]}]}
